Our source for the growth values is PubChem BioAssay (NCI).

What all share (experiment): NCI-60 one-dose screen, 48 h (100 = growth as untreated, 0 = no growth, -100 = all killed)
What all share (conditions): 10 µM unless noted

Assay [1] has as its system NCI-H23 lung.
Assay [2] has as its system NCI-H226 lung.
For assay [3], the system named is NCI-H322M lung.
For assay [4], the system named is HOP-62 NSCLC.
The subject of assay [5] is NCI-H460 lung.
Assay [6] concerns HOP-92 NSCLC.
Assay [7] has as its system NCI-H522 lung.
In assay [8] the test system is A549/ATCC NSCLC.
For assay [9], the system named is 786-0 renal.
Assay [10] has as its system COLO 205 colon.

About 83,000 compounds went through this panel and 20% of them were active in at least one assay; those are over-represented in the sample as a whole.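 Testing used 96-well plates and a 48-hour single-concentration exposure. Example: -40 means 40% of the starting cells died.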 A number with no mark means an inactive call. Activity calls are given as the source filed them. Rule for the calls: active = growth percent below 10; inactive = the rest.

Take `COC(=O)[C@@H](C)C[C@H](Cc1ccccc1)NC(=O)c1csc([C@@H](C[C@H](C(C)C)N(C)C(=O)C2(NC(=O)[C@H]3CCCCN3C)CC2)OC(C)=O)n1`: the growth is 15.7% in assay [1]; 50.8% in assay [2]; 44.8% in assay [3]; 9.05% (active) in assay [4]; 3.12% (active) in assay [5]; -3.99% (active) in assay [6]. Further, the growth was 1.55% (active) in assay [7], 11.7% in [8], 17.6% in assay [9] and -55% (active) in assay [10].

For the compound `CN1C(=O)C23CC4(C56CC78SSC(CO)(C(=O)N7C5Nc5ccccc56)N(C)C8=O)c5ccccc5NC4N2C(=O)C1(CO)SS3` (stereo not given), the growth in assay [1] was -72.9% (active); in assay [2] it was -100% (active); in [3], -94.5% (active); in assay [4] it was -86.4% (active); in assay [5], -89.4% (active); in assay [6] it was -99% (active). The growth is -85.9% (active) in assay [7], -88.5% (active) in [8], -97.4% (active) in assay [9] and -87.8% (active) in [10].

For the compound `COc1cc([C@@H]2c3cc4c(cc3[C@H](OC(C)=O)[C@H]3COC(=O)[C@@H]23)OCO4)cc(OC)c1OC`, the growth in assay [1] was 0.572% (active); in assay [2], 33.2%; in assay [3] it was 36.3%; in [4] it was 10.6%; in assay [5], -4.08% (active); in assay [6], 27.2%. The growth in assay [7] is -34.7% (active); in assay [8] it was 10.5%; in [9] it was 2.27% (active); in assay [10], -75.8% (active).

As for `CCCc1cc(O)c2c3c(c(=O)oc2c1)CN(C)CC3`, the growth in [1] was 54.5%; in [2], 38.9%; in assay [3], 42.9%; in assay [4] it was 28.6%; in assay [5], 11.9%; in [6], 81.6%. Also, the growth was 18.4% in assay [7], 29.1% in [8], 55% in assay [9] and 21% in [10].

`CC(C)CCC(=O)O[C@H]1CC[C@H]2[C@@H]3CCC4=CC(=O)CC[C@]4(C)[C@H]3CC[C@]12C`: the growth in assay [1] is 95.2%; in [2], 97.5%; in assay [3], 93.4%; in [4], 102%; in assay [5], 98.7%; in assay [6], 112%. The growth in assay [7] is 93.3%; in assay [8], 96%; in assay [9], 105%; in assay [10], 106%.

As for `Oc1c(CCl)cc(Cl)cc1CCl`, the growth in [1] was 100%; in assay [2] it was 98.8%; in assay [3] it was 123%; in [4], 95.1%; in assay [5] it was 108%; in assay [6], 92.8%. In addition, the growth in assay [7] was 105%; in assay [8] it was 116%; in assay [9] it was 114%; in assay [10] it was 109%.

In the case of `O=C(CC1(O)C(=O)Nc2ccccc21)c1ccc(C(=O)NCC2CCC3(CC2)OOC2(CCCCC2)OO3)cc1` (stereo not given), the growth in assay [1] was 50.4%; in [2], 63.6%; in assay [3], 88.9%; in [4], 63.8%; in assay [5] it was 77.1%; in [6], -53.6% (active). Also, the growth in assay [7] is 54.9%; in [8] it was 57.9%; in assay [9], -34% (active); in assay [10] it was 80%.

Take `CC1(C)N=C(N)N=C(N)N1c1ccc(OCCCNC(=O)Nc2ccc(S(=O)(=O)F)cc2)c(Cl)c1`: the growth in assay [1] is 27.3%; in assay [2] it was 40.1%; in [3] it was 52.5%; in assay [4], 49%; in assay [5], 14.4%; in assay [6], 78.6%. In addition, the growth is 21.5% in assay [7], 18% in assay [8], 27.5% in assay [9] and 31.5% in assay [10].

Turning to `O=C(CC1(O)C(=O)N(Cc2ccccc2)c2ccc(Cl)cc21)c1ccc(C(=O)NCC2CCC3(CC2)OOC2(CCCCC2)OO3)cc1` (stereo not given), the growth in [1] was -67% (active); in [2], -41.3% (active); in assay [3], 64.2%; in assay [4], -65.3% (active); in assay [5], -47.2% (active); in assay [6] it was -73.2% (active). Besides, the growth in assay [7] was -26.7% (active); in assay [8] it was -55.8% (active); in [9], -73.6% (active); in assay [10] it was -66.5% (active).

As for `COc1ccc(/C=C/c2cc(OC)c(OC)c(OC)c2)cc1NC(=O)/C=C/c1ccc(F)cc1`, the growth was 6.1% (active) in assay [1]; 36.6% in assay [2]; 55.5% in assay [3]; 24.9% in assay [4]; 14.6% in assay [5]; 93.1% in assay [6]. Moreover, the growth in assay [7] is -8.36% (active); in [8], 38%; in [9], 37.8%; in assay [10], -26.3% (active).

`C/C(Cc1ccc(Cl)cc1)=C(\c1ccc(OCCN2CCOCC2)cc1)c1ccc(OC(=O)Cc2ccccc2)cc1`: the growth is 92.9% in assay [1]; 101% in assay [2]; 83% in [3]; 102% in [4]; 95.8% in assay [5]; 77.2% in [6]. Besides, the growth in assay [7] is 69.7%; in assay [8], 78.9%; in assay [9], 92.6%; in assay [10] it was 99.8%.

For `O=C1NC(=O)C(=Cc2cn(C(=O)c3ccccc3)c3ccccc23)C(=O)N1`, the growth in assay [1] was 98%; in assay [2], 92.3%; in [3] it was 95.5%; in assay [4], 93.4%; in assay [5] it was 97.6%; in assay [6], 71.8%. The growth in assay [7] is 85.8%; in assay [8] it was 101%; in assay [9], 101%; in assay [10], 113%.

As for `CC(C)[C@@H]1NC(=O)[C@]2(C)CSC(=N2)c2csc(n2)CNC(=O)C[C@@H](/C=C/CCS)OC1=O`, the growth was 8.6% (active) in assay [1]; 0.257% (active) in assay [2]; 7.74% (active) in assay [3]; -1.73% (active) in [4]; 8.13% (active) in assay [5]; -21.5% (active) in [6]. In addition, the growth in assay [7] was -25.2% (active); in assay [8], -15.1% (active); in [9] it was 10.2%; in assay [10], -78.3% (active).

On to `CC1=C(CN)C2=C(C)C3(CC3)[C@@](C)(O)C(=O)C2=C1`, for which the growth in [1] is 68.2%; in assay [2], 91.8%; in [3] it was 91.6%; in assay [4], 88.2%; in assay [5], 66.1%; in [6] it was 115%. Further, the growth in assay [7] is 87.9%; in [8], 93.5%; in assay [9], 99%; in assay [10], 85.1%.

For `COc1ccc(C(=O)c2cc(OC)c(OC)c(OC)c2)cc1OC(C)=O`, the growth was 31% in [1]; 102% in assay [2]; 42% in assay [3]; 25.2% in [4]; 7.92% (active) in assay [5]; 50.9% in assay [6]. The growth in [7] is 10.3%; in [8], 22.4%; in [9], 26.5%; in assay [10], 16.3%.

Regarding `CC[C@]12C=CCN3CC[C@@]4(c5ccc(OC)cc5N(C)[C@H]4[C@@](O)(C(=O)OC)[C@@H]1OC(=O)CCCC[P+](c1ccccc1)(c1ccccc1)c1ccccc1)[C@@H]32`, the growth in assay [1] was 6.4% (active); in assay [2], 15.1%; in assay [3] it was 47.1%; in assay [4], 26.4%; in [5] it was 18.4%; in assay [6], -30% (active). Besides, the growth in assay [7] is -5.5% (active); in assay [8], 22.1%; in [9], 57.2%; in [10], -93.7% (active).

Regarding `CCOC(=S)S[C@H]1C[C@@H]2[C@H](CC[C@]3(C)C(=O)CC[C@@H]23)[C@@]2(C)CCC(=O)C=C12`, the growth is 101% in [1]; 106% in [2]; 102% in [3]; 112% in assay [4]; 105% in [5]; 117% in [6]. Further, the growth is 95.6% in assay [7], 107% in assay [8], 102% in assay [9] and 115% in assay [10].

On to `CC[C@@H]1[C@@H](C)O[C@@](O)([C@@H](C)[C@H](O)[C@H](C)[C@H]2OC(=O)/C=C/C=C/[C@H](C)[C@@H]([C@@H](C)[C@@H](O)[C@H](C)[C@@]3(O)C[C@@H](O[C@H]4C[C@@H](O)[C@H](O)C(C)O4)[C@H](CC)[C@@H](C)O3)OC(=O)/C=C/C=C/[C@@H]2C)C[C@H]1O[C@@H]1C[C@@H](O)[C@H](O)C(C)O1` (stereo not given in full), for which the growth is -73.9% (active) in assay [1]; -57.5% (active) in assay [2]; -96.6% (active) in assay [3]; -80.6% (active) in assay [4]; -72.6% (active) in assay [5]; -89.9% (active) in assay [6]. For the same compound, the growth in assay [7] was -81.8% (active); in assay [8] it was -89.7% (active); in [9] it was -86.1% (active); in assay [10], -78.4% (active).

For the compound `O=C1CC2(CC3(Cl)C(Cl)=C(Cl)C2(Cl)C3(Cl)Cl)C(=O)O1` (stereo not given), the growth in assay [1] was 96.8%; in assay [2], 110%; in assay [3], 99.3%; in assay [4], 91.6%; in assay [5] it was 112%; in assay [6], 107%. The growth in [7] was 102%; in [8], 105%; in assay [9] it was 96.3%; in assay [10], 126%.

`CCOc1ccc(/C=C/[N+](=O)[O-])cc1`: the growth in [1] is 87.8%; in [2], 81.4%; in [3], 98.5%; in assay [4], 110%; in assay [5] it was 98.2%; in assay [6] it was 76.6%. Further, the growth in assay [7] is 96.8%; in assay [8], 78.8%; in assay [9], 92.4%; in assay [10], 94.1%.

For `CC1=C(O)[C@@](C)(CCCCC[C@H](C)CCCCc2ccc(O)cc2)OOC1=O`, the growth in [1] is 85.2%; in [2] it was 107%; in assay [3], 94.6%; in assay [4] it was 91.1%; in [5], 108%; in [6] it was 75.2%. The growth in [7] is 64.5%; in assay [8] it was 96.9%; in [9], 105%; in [10], 107%.

`CN(CCCCN(C)CCOS(C)(=O)=O)CCOS(C)(=O)=O`: the growth is 84% in [1]; 75% in [2]; 105% in [3]; 84.7% in assay [4]; 35.2% in [5]; 86.3% in [6]. In addition, the growth was 81.3% in assay [7], 78.9% in assay [8], 100% in assay [9] and 74.2% in assay [10].

`CC(=O)O[C@H]1CC[C@@]2(C)C(=CC[C@H]3[C@@H]4C[C@@H](N5CC5)[C@H](C(C)=O)[C@@]4(C)CC[C@@H]32)C1`: the growth was 98.5% in [1]; 92.2% in assay [2]; 110% in assay [3]; 83.4% in assay [4]; 93.2% in assay [5]; 80.7% in [6]. Besides, the growth was 88.7% in [7], 100% in assay [8], 101% in assay [9] and 99.2% in [10].

Consider `COC(=O)[C@@H](C)C[C@H](Cc1ccccc1)NC(=O)c1nc([C@@H](C[C@H](C(C)C)N(C)C(=O)[C@@H](NC(=O)[C@H]2CCCN2C)C(C)C)OC(C)=O)sc1C`, for which the growth in [1] is 31.8%; in assay [2] it was 43.4%; in assay [3], 35.2%; in assay [4] it was 21.1%; in assay [5], 7.21% (active); in assay [6] it was 8.77% (active). Moreover, the growth in assay [7] was -23.7% (active); in [8], 16.1%; in [9], 14.3%; in assay [10] it was -74.2% (active).

As for `CCCCCCC(=O)NC1=C(N2CC2)C(=O)C(NC(=O)CCCCCC)=C(N2CC2)C1=O`, the growth in assay [1] is 33.6%; in [2], 75%; in [3] it was 79.5%; in [4], 47.2%; in assay [5], 24%; in [6], 65.3%. Besides, the growth in assay [7] was 39.2%; in [8], 42.3%; in assay [9], 33.6%; in assay [10] it was 3.58% (active).
